Screen size: about 5,500 compounds; about 2,000 (36%) were called active. Inconclusive results (about 18%) are left out. No stated cut-off is given here; in the data, active means normalized growth mostly below about 0.91 (no sharp cut-off); inconclusive means no clear call, values can overlap the other calls; inactive means mostly above about 0.92. The list shows a part of the results.
Assay: chemical genetic growth profiling, strain panel (AID 1159580);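 further: tested at 20 µM; growth read once vehicle control cultures reached saturation at 30 °C; 1 = growth at the plate median or of vehicle wells; lower values mean less growth of the strain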
Conditions: S. cerevisiae deletion strains, growth OD

Measured: normalized growth

C#Cc1cccc(N=Cc2cc(Cl)cc(Br)c2O)c1
active: locus YAR019C, strain CDC15, active compounds read low 0.101 | locus YBL105C, strain PKC1, active compounds read low 0.0988 | locus YBR135W, strain CKS1, active compounds read low 0.128 | locus YBR136W, strain MEC1, active compounds read low 0.107 | locus YBR160W, strain CDC28, active compounds read low 0.134 | locus YDL017W, strain CDC7, active compounds read low 0.1 | locus YDL028C, strain MPS1, active compounds read low 0.108 | locus YDL101C, strain DUN1, active compounds read low 0.165 | locus YDL108W, strain KIN28, active compounds read low 0.122 | locus YDL214C, strain PRR2, active compounds read low 0.103 | locus YDR052C, strain DBF4, active compounds read low 0.451 | locus YDR054C, strain cdc34, active compounds read low 0.482 | locus YDR226W, strain ADK1, active compounds read low 0.534 | locus YDR477W, strain SNF1, active compounds read low 0.117 | locus YER123W, strain YCK3, active compounds read low 0.112 | locus YER133W, strain GLC7, active compounds read low 0.114 | locus YFL009W, strain cdc4, active compounds read low 0.108 | locus YFL029C, strain CAK1, active compounds read low 0.0962 | locus YFR003C, strain YPI1, active compounds read low 0.11 | locus YFR019W, strain FAB1, active compounds read low 0.107 | locus YFR028C, strain CDC14, active compounds read low 0.104 | locus YGR040W, strain KSS1, active compounds read low 0.13 | locus YGR052W, strain FMP48, active compounds read low 0.127 | locus YGR092W, strain DBF2, active compounds read low 0.114 | locus YHR030C, strain SLT2, active compounds read low 0.127 | locus YHR079C, strain IRE1, active compounds read low 0.125 | locus YHR082C, strain KSP1, active compounds read low 0.157 | locus YHR205W, strain SCH9, active compounds read low 0.021 | locus YIL147C, strain SLN1, active compounds read low 0.112 | locus YJL095W, strain BCK1, active compounds read low 0.135 | locus YJL128C, strain PBS2, active compounds read low 0.257 | locus YJL157C, strain FAR1, active compounds read low 0.0902 | locus YJR016C, strain ILV3, active compounds read low 0.103 | locus YJR066W, strain TOR1 (second series), active compounds read low 0.109 | locus YJR066W, strain TOR1, active compounds read low 0.137 | locus YKL048C, strain ELM1, active compounds read low 0.129 | locus YKL067W, strain YNK1, active compounds read low 0.109 | locus YKL101W, strain HSL1, active compounds read low 0.128 | locus YKL193C, strain SDS22, active compounds read low 0.108 | locus YKL203C, strain TOR2, active compounds read low 0.113 | locus YLR113W, strain HOG1, active compounds read low 0.132 | locus YLR133W, strain CKI1, active compounds read low 0.106 | locus YLR403W, strain SFP1, active compounds read low 0.0146 | locus YML070W, strain DAK1, active compounds read low 0.13 | locus YMR001C, strain CDC5, active compounds read low 0.0999 | locus YMR205C, strain PFK2 (second series), active compounds read low 0.12 | locus YMR277W, strain FCP1, active compounds read low 0.108 | locus YNL006W, strain LST8, active compounds read low 0.0957 | locus YNL020C, strain ARK1, active compounds read low 0.11 | locus YNL161W, strain CBK1, active compounds read low 0.107 | locus YNL183C, strain NPR1, active compounds read low 0.156 | locus YNL207W, strain RIO2, active compounds read low 0.119 | locus YNL222W, strain SSU72, active compounds read low 0.095 | locus YNL307C, strain MCK1 (second series), active compounds read low 0.114 | locus YOL078W, strain AVO1, active compounds read low 0.104 | locus YOL136C, strain PFK27, active compounds read low 0.1 | locus YOR061W, strain CKA2, active compounds read low 0.115 | locus YOR119C, strain RIO1, active compounds read low 0.11 | locus YOR231W, strain MKK1, active compounds read low 0.119 | locus YOR329C, strain SCD5, active compounds read low 0.0917 | locus YPL031C, strain PHO85, active compounds read low 0.116 | locus YPL153C, strain RAD53, active compounds read low 0.127 | locus YPL204W, strain HRR25, active compounds read low 0.13 | locus YPL209C, strain IPL1, active compounds read low 0.102 | locus YPL256C, strain CLN2, active compounds read low 0.16 | locus YPR025C, strain CCL1, active compounds read low 0.101 | strain NNK1, active compounds read low 0.108 | strain TSCII, active compounds read low 0.102

O=C(NCC1CCCCN1)c1cc(OCC(F)(F)F)ccc1OCC(F)(F)F (stereo not given)
inactive: locus YAL040C, strain CLN3, active compounds read low 0.988 | locus YCL061C, strain MRC1 (second series), active compounds read low 1 | locus YDR150W, strain NUM1, active compounds read low 1.01 | locus YDR363W, strain ESC2, active compounds read low 1.01 | locus YER002W, strain NOP16, active compounds read low 0.987 | locus YGR229C, strain SMI1, active compounds read low 1.03 | locus YNL175C, strain NOP13, active compounds read low 0.989 | locus YNL197C, strain WHI3, active compounds read low 0.986 | locus YNL224C, strain SQS1, active compounds read low 1.04 | locus YNL322C, strain KRE1, active compounds read low 0.995 | locus YOR083W, strain WHI5 (second series), active compounds read low 1.01 | locus YPL241C, strain CIN2, active compounds read low 0.998
